KB-3-1 tox – qHTS assay for MDR1-selective chemotherapeutics: Primary screen using the parental adenocarcinoma cell KB-3-1. KB-3-1 viability, CellTiter-Glo ATP luminescence, 72 h. Potency, µM (doses to about 46.1 µM), usual class: cytotoxic. actives 1.4% (n = 400,000); also: potency is read from the fitted curve at half-maximal effect; nearly all actives have a fitted effect of over 60% in size
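Screening of KB-3-1 cells (DMEM, 10% FBS, phenol-red free) ran from lowest to highest compound concentration; after 72 h at 37 °C viability was read luminescently and curves fitted.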
HT1080-NT tox – qHTS for induction of synthetic lethality in tumor cells producing 2HG: qHTS for the HT-1080-NT fibrosarcoma cell line | HT-1080-NT fibrosarcoma viability, CellTiter-Glo ATP luminescence, 48 h | actives 1.6% (n = 360,000) | AID 686970, 2013 | Potency, µM (doses to about 46.1 µM), inactives show at the highest dose activity, negative = less viability, hits mostly cytotoxic;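 also: NT is the 2HG producing partner of a matched IDH1 knockdown line; potency is read from the fitted curve at half-maximal effect; 0% = DMSO-treated cells and -100% = media-only wells without cells; nearly all actives have a fitted effect of over 55% in size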
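A 48-hour cytotoxicity screen used HT-1080-NT cells plated 2 hours before compound delivery. ATP-based CellTiter-Glo luminescence measured viability, normalized to DMSO and no-cell controls.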
HT1080 IDH1KD tx – qHTS for induction of synthetic lethality in tumor cells producing 2HG: qHTS for the HT-1080-IDH1KD cell line; HT-1080 IDH1 knockdown viability, ATP luminescence, 48 h; Potency, µM (highest dose often 46.1 µM), for the others: top-dose activity, negative = toxicity, most hits filed as cytotoxic; actives 2% (n = 360,000);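 also: potency is read from the fitted curve at half-maximal effect; 0% = DMSO wells and -100% = cell-free medium wells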
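IDH1KD HT-1080 cells, 750/well, RPMI + 5% FBS; compound pinned after 2 h settling; 48 h, 37 °C; CellTiter-Glo luminescence; % activity normalised to DMSO and no-cell wells; curves fitted, classed by r2 and efficacy.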
KB-V1 MDR tox – qHTS assay for MDR1-selective chemotherapeutics: Primary screen using the drug-selected MDR subline cells KB-V1. KB-V1 MDR cells viability, CellTiter-Glo, 72 h. Potency, µM (top dose mostly 46.1 µM), actives largely listed as cytotoxic. actives 3.4% (n = 400,000). AID 1347076, 2019; also: potency is read from the fitted curve at half-maximal effect; nearly all actives have a fitted effect of over 60% in size
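In this primary screen, KB-V1 cells overexpressing P-gp are incubated with library compounds (lowest to highest concentration) for 72 h at 37 degrees C before a luminescent ATP viability read.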
IL1B secr inh – qHTS for Inhibitors of Inflammasome Signaling: IL-1-beta AlphaLISA Primary Screen. THP-1 LPS/ATP IL-1B secretion, AlphaLISA, 16 h; hits give low values. activity change, % at 57.5 µM. actives 4.7% (n = 360,000). AID 743279, 2014; in the data active = activity change below about -50%; inconclusive = mostly about -30% to -49%
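THP-1 cells pretreated 1 hr with compounds (up to 57.5 uM final), then stimulated with LPS (250 ng/mL final) plus ATP (1.25 mM final); secreted IL-1B measured by AlphaLISA after 16 hr, decreased signal indicating inhibition.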
The depositor's hits bear a star. Shown are actives, neighbours in structure and some others; about 8.8% of the full set was active somewhere. Unless noted, calls follow the shape of the dose curve; as a rule, active = well fitted curve in the direction sought with a large enough effect; inconclusive = small, poorly fitted or top-dose-only effect, or another doubt; inactive = no such curve, though single readings can be large; an effect the other way counts as inactive or inconclusive. Unless noted, % is scaled to controls: 0 for no effect and ±100 for the full control effect.

O=C(CSc1ccc2nnc(CCNC(=O)c3ccccc3)n2n1)NCCc1ccccc1 was read as KB-3-1 tox inactive, HT1080-NT tox 10%, HT1080 IDH1KD tx 8%, KB-V1 MDR tox inconclusive and IL1B secr inh 7.
For CC(=O)C1=C(c2ccc(Br)cc2)C(=O)c2ccccc2C1=O the results were KB-3-1 tox inconclusive, HT1080-NT tox 13µM*, HT1080 IDH1KD tx 13µM*, KB-V1 MDR tox 7.3µM* and IL1B secr inh -97*.
For CCn1nc(C)cc1C(=O)N1CCCC(Nc2ccc(C(C)C)cc2)C1 (configuration not stated) the results were HT1080-NT tox 0%, HT1080 IDH1KD tx -3% and IL1B secr inh -1.
For O=C(COc1ccc(Cl)cc1)Nc1cccc(S(=O)(=O)NC2=NCCCCC2)c1 the results were KB-3-1 tox inactive, HT1080-NT tox 5%, HT1080 IDH1KD tx 1%, KB-V1 MDR tox inactive and IL1B secr inh -10.
Screening CCC(C)Nc1nc(Cl)nc(N(C#N)CN2C(=O)c3ccccc3S2(=O)=O)n1 (configuration not stated) returned KB-3-1 tox inactive, HT1080-NT tox -20%, HT1080 IDH1KD tx -23%, KB-V1 MDR tox inactive and IL1B secr inh -66*.
For CCCCCCCCNC(=S)NCCN1CCCCC1 the results were KB-3-1 tox inactive, HT1080-NT tox -27%, HT1080 IDH1KD tx -3%, KB-V1 MDR tox inconclusive and IL1B secr inh -62*.
`CCN(CC)C(=O)c1sc2c(c1C)c(=O)n(-c1ccccc1)c(=O)n2CC(=O)N(CC)c1cccc(C)c1` gave KB-3-1 tox inactive and KB-V1 MDR tox inactive.
For O=C(CC1(O)C(=O)Nc2cc(Cl)cc(Cl)c21)c1ccccc1O (configuration not stated) the results were KB-3-1 tox inactive, HT1080-NT tox inconclusive, HT1080 IDH1KD tx inconclusive, KB-V1 MDR tox inactive and IL1B secr inh -80*.
Screening COc1cc(N)c(Cl)cc1C(=O)OCC(=O)N1CCCCCC1 returned KB-3-1 tox inactive, HT1080-NT tox -1%, HT1080 IDH1KD tx -1%, KB-V1 MDR tox inactive and IL1B secr inh -1.
Screening CNS(=O)(=O)c1ccc(NS(=O)(=O)c2ccccc2F)cc1 returned KB-3-1 tox inactive, HT1080-NT tox 1%, HT1080 IDH1KD tx -7%, KB-V1 MDR tox inactive and IL1B secr inh 1.
`Cc1ccc(-c2nc(S(=O)(=O)c3ccc(C)cc3)c(N(C)C)o2)cc1` gave KB-3-1 tox inactive, HT1080-NT tox 12%, HT1080 IDH1KD tx 15%, KB-V1 MDR tox inconclusive and IL1B secr inh -11.
CCc1cccc(CC)c1-n1c(SCC(=O)N2CCc3ccccc3C2)nnc1-c1cccnc1 was read as KB-3-1 tox inconclusive, HT1080-NT tox inconclusive, HT1080 IDH1KD tx inconclusive, KB-V1 MDR tox inconclusive and IL1B secr inh -58*.
For CC(=NNC(=S)N1CCN(C2CCCCCC2)CC1)c1ccccn1 the results were KB-3-1 tox inconclusive, HT1080-NT tox 21µM*, HT1080 IDH1KD tx inconclusive, KB-V1 MDR tox inconclusive and IL1B secr inh -98*.
Screening CCOc1cc(CN2CCN(c3ccc(C(C)=O)cc3)CC2)ccc1OC returned KB-3-1 tox inactive, HT1080-NT tox -20%, HT1080 IDH1KD tx -8%, KB-V1 MDR tox 23µM* and IL1B secr inh -18.
COc1ccc(CCNC(=O)c2cnc3ccc(C)cn3c2=O)cc1 was read as KB-3-1 tox inactive and KB-V1 MDR tox inactive.
Cc1ccc(CNC(=O)C(=O)NCC2CCCN2S(=O)(=O)c2cc(C)ccc2C)cc1 (configuration not stated) was read as KB-3-1 tox inactive, HT1080-NT tox -20%, HT1080 IDH1KD tx -14%, KB-V1 MDR tox inactive and IL1B secr inh -10.

Compound activity: PubChem, National Center for Advancing Translational Sciences (NCATS)
